The text below walks through data of PubChem BioAssay (NCATS).

Values joined by “and” are separate entries in the source; they are usually repeats but may differ in a detail not shown here. Identical values can stand only once. Records with an inconclusive call do not appear. A call without a number means that no potency is given here. Active and inactive are the calls of the source. Calls follow the shape of the dose curve; as a rule, active = well fitted curve in the direction sought with a large enough effect; inconclusive = small, poorly fitted or top-dose-only effect, or another doubt; inactive = no such curve, though single readings can be large; an effect the other way counts as inactive or inconclusive.

Tyrosine-protein kinase Yes (Homo sapiens), sequence (P07947 whole entry, looked up): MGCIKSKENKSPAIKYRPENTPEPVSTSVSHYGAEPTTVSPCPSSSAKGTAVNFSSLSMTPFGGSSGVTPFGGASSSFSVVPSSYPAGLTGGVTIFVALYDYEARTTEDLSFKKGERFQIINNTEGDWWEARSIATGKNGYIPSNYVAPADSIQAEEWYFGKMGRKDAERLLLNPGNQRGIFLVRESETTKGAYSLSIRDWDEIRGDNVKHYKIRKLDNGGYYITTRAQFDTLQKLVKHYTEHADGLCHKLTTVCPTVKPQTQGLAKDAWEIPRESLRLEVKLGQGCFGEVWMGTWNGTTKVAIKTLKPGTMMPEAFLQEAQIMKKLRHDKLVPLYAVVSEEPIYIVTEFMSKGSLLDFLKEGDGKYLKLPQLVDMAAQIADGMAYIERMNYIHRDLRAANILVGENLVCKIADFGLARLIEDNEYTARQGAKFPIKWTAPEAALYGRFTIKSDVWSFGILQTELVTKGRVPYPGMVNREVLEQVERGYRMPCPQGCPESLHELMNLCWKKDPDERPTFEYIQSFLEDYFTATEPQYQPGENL

One assay deals with Tyrosine-protein kinase Yes (Homo sapiens) (UniProt P07947). Put plainly: qHTS for small molecule inhibitors of Yes1 kinase: Primary Screen (AID 686947). Also: nearly all actives have a fitted effect of over 60% in size. Also: potency is read from the fitted curve at half-maximal effect. Conditions: Yes1 kinase biochemical qHTS inhibition; series mostly up to 76.9 µM. An outline of the steps:
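In this qHTS format, inhibition is expressed relative to DMSO controls with enzyme (maximum) and without enzyme (minimum). The 60 min room-temperature reaction uses 0.1 mM ATP, with ADP detected by luminescence.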
As for `Fc1ccc(-c2nn3ccccc3c2-c2ccncc2)cc1`, the Potency was 23.2 µM (active).
As for `CS(=O)(=O)Nc1cccc(-c2ccc3c(NC(=O)C4CC4)n[nH]c3c2)c1`, the Potency was 11.6 µM (active).
The same measure, in the same setting: next, `CN1CCC(C(=O)Nc2n[nH]c3nc(-c4ccc(O)cc4)c(Br)cc23)CC1`: 36.8 µM (active) and 23.2 µM (active).
`NC(=O)Cc1ccccc1Oc1nccc(-c2c(-c3ccc(F)cc3)ncn2C2CCNCC2)n1`: the Potency was 36.8 µM (active).
`CC1=C(C(=O)Nc2ccc3[nH]ncc3c2)C(c2ccc(F)cc2)NC(=O)N1` (stereo not drawn): the Potency was 26 µM (active).
The same measure, in the same setting: next, `COc1ccc(-c2nn3ncccc3c2-c2ccnc(Nc3ccc(F)c(F)c3)n2)cc1`: 0.328 µM (active); `COc1cc(C=NNc2ncnc3c2cnn3-c2ccccc2)ccc1O`: 0.292 µM (active).
`CCS(=O)(=O)c1ccc(OC)c(Nc2ncc(-c3cccc(-c4ccccc4F)c3)o2)c1`: the Potency was 0.463 µM (active).
On to `CC(=O)Nc1cccc(C#Cc2cncnc2Nc2ccc(OCc3cccc(F)c3)c(Cl)c2)n1`, for which the Potency entry was “inactive”.
Turning to `Fc1ccc(-c2nn3ncccc3c2-c2ccnc(Nc3ccc4c(c3)OCCO4)n2)cc1`, the Potency was 0.0654 µM (active).
On to `NS(=O)(=O)c1ccc(N=Nc2c(O)[nH]c3ccc(C(=O)NCc4ccncc4)cc23)cc1`, for which the Potency is 4.63 µM (active).
Consider `c1ccc(Cc2nc3ccc(Nc4ncnc5ccccc45)cc3[nH]2)cc1`, for which the Potency was 1.16 µM (active).
With `N#Cc1c(NC(=O)c2ccccc2F)sc2c1CCCC2`, the Potency entry is “inactive”.
As for `COC(=O)Nc1nc2ccc(Oc3ccc(NC(=O)Nc4ccccc4)cc3)cc2[nH]1`, the Potency entry is “inactive”.
Take `CNC(=O)c1cncc(C=Cc2ccccc2Cl)c1`: the Potency is 8.23 µM (active).
Same read-out and setting: for `O=C1NC(=O)C(c2cccc(Cl)c2)=C1Nc1ccc(O)c(Cl)c1` the value was 9.23 µM (active); for `COc1ccc(-c2ccncc2)cc1C(N)=O`, “inactive”; for `CC1=C(C(=O)Nc2ccc3n[nH]c(C)c3c2)C(c2ccc(C(F)(F)F)cc2)CC(=O)N1` (stereo not drawn), 6.54 µM (active).
As for `CN1CCN(C(=O)c2ccc(NC(=O)Nc3ccc(N(C)c4ccnc(Nc5ccc(CS(C)(=O)=O)cc5)n4)cc3)cc2)CC1`, the Potency was 14.6 µM (active).
With `COc1cc(Nc2ncc3c(C)nc(-c4cccc(Oc5ccccc5)c4)n3n2)cc(OC)c1OC`, the Potency is 5.19 µM (active).
Same read-out and setting: for `CNC(=O)c1cncc(C=Cc2c(C)cccc2C)c1` the value was 0.463 µM (active); for `Fc1ccc(-c2cc(-c3cn[nH]c3-c3ccccn3)ccn2)cc1`, 29.2 µM (active); for `CCOc1nccc2c1nc(-c1nonc1N)n2CC`, “inactive”.
For `Fc1ccc(-c2ncn(C3CCNCC3)c2-c2ccnc(Oc3ccc(Oc4ccccc4)cc3)n2)cc1`, the Potency entry is “inactive”.
For `COc1cc2ncn(-c3cc(OCc4ccccc4C(F)(F)F)c(C(C)=O)s3)c2cc1OC`, the Potency result was “inactive”.
As to `O=S1CCN(Cc2ccc(-c3ccc4ncnc(Nc5ccc(OCc6ccccc6)c(F)c5)c4c3)o2)CC1`, the Potency is 0.463 µM (active).
`CC1=C(C(=O)Nc2ccc3[nH]ncc3c2)C(c2ccc(Cl)c(Cl)c2)CC(=O)N1` (stereo not drawn): the Potency was 2.92 µM (active).
For the compound `COc1cc2ncn(-c3cc(OCc4ccccc4C(F)(F)F)c(C(=O)N(C)C)s3)c2cc1OC`, the Potency is 7.33 µM (active).
For the compound `COc1ccc2cc(-c3c(-c4ccncc4)nc(-c4ccc(S(C)(=O)=O)cc4C)n3C)ccc2c1`, the Potency was 1.84 µM (active).
In the case of `Nc1nc(-c2ccccn2)c(-c2ccc3ncccc3n2)s1`, the Potency entry is “inactive”.
Still for that read-out and setting: next, `COc1ccc(-c2coc3ncnc(N)c23)cc1`: 11.6 µM (active); `CN(C)CCCn1c(-c2nonc2N)nc2cnccc21`: “inactive”.
As to `CS(=O)(=O)Nc1ccc(N=Cc2c(O)[nH]c3ccccc23)cc1`, the Potency was 3.68 µM (active).
Regarding `COC(=O)Nc1nc2ccc(Oc3ccc(NC(=O)Nc4cccc(Br)c4)cc3)cc2[nH]1`, the Potency result was “inactive”.
In the case of `O=C1NC(=O)C(c2ccccc2Cl)=C1Nc1cccc(O)c1`, the Potency is 8.23 µM (active).
Turning to `Fc1ccc(-c2ncn(C3CCNCC3)c2-c2ccnc(Oc3ccc(F)c(F)c3)n2)cc1`, the Potency result is “inactive”.
Consider `COC(=O)Nc1nc2ccc(S(=O)(=O)c3ccc(NC(=O)Nc4cc(C(F)(F)F)ccc4F)cc3)cc2[nH]1`, for which the Potency result is “inactive”.
As to `O=C1NC(=O)C(c2cccc(Cl)c2)=C1Nc1ccc(Cl)c(C(=O)O)c1`, the Potency result was “inactive”.
Consider `O=S1CCN(Cc2ccc(-c3ccc4ncnc(Nc5ccc(OCc6ccccc6)c(Cl)c5)c4c3)o2)CC1`, for which the Potency is 0.368 µM (active).

System in a further assay: not listed separately
Put plainly: qHTS for small molecule inhibitors of Yes1 kinase: Counter Assay (AID 686950).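 Also: no kinase present so only ADP-Glo detection of a fixed ADP amount is tested; luminescence from ADP-Glo reporting ADP in a fixed ATP and ADP mixture.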 Conditions: series mostly up to 76.9 µM. An outline of the steps:
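No kinase present; 0.08 mM ATP + 0.02 mM ADP in 50 mM Tris pH 7.5, 10 mM MgCl2, 150 mM NaCl, 1 mM DTT; 20 min compound preincubation, 60 min RT, ADP-Glo luminescence, normalized to ATP/ADP (max) and ATP-only (min).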
For `Fc1ccc(-c2nn3ccccc3c2-c2ccncc2)cc1`, the outcome was inactive.
`CS(=O)(=O)Nc1cccc(-c2ccc3c(NC(=O)C4CC4)n[nH]c3c2)c1`: the outcome was inactive.
On to `CN1CCC(C(=O)Nc2n[nH]c3nc(-c4ccc(O)cc4)c(Br)cc23)CC1`, for which the compound was called inactive.
For the compound `NC(=O)Cc1ccccc1Oc1nccc(-c2c(-c3ccc(F)cc3)ncn2C2CCNCC2)n1`, the result was inactive.
With `CC1=C(C(=O)Nc2ccc3[nH]ncc3c2)C(c2ccc(F)cc2)NC(=O)N1` (stereo not drawn), the call was inactive.
With `COc1ccc(-c2nn3ncccc3c2-c2ccnc(Nc3ccc(F)c(F)c3)n2)cc1`, the result was inactive.
For the compound `COc1cc(C=NNc2ncnc3c2cnn3-c2ccccc2)ccc1O`, the call was inactive.
On to `CCS(=O)(=O)c1ccc(OC)c(Nc2ncc(-c3cccc(-c4ccccc4F)c3)o2)c1`, for which the result was inactive.
Turning to `CC(=O)Nc1cccc(C#Cc2cncnc2Nc2ccc(OCc3cccc(F)c3)c(Cl)c2)n1`, the compound was called inactive.
Still for that read-out and setting: next, `Fc1ccc(-c2nn3ncccc3c2-c2ccnc(Nc3ccc4c(c3)OCCO4)n2)cc1`: “inactive”; `NS(=O)(=O)c1ccc(N=Nc2c(O)[nH]c3ccc(C(=O)NCc4ccncc4)cc23)cc1`: “inactive”; `c1ccc(Cc2nc3ccc(Nc4ncnc5ccccc45)cc3[nH]2)cc1`: “inactive”.
On the same count and under the same terms, for `N#Cc1c(NC(=O)c2ccccc2F)sc2c1CCCC2` the value was “inactive”; for `COC(=O)Nc1nc2ccc(Oc3ccc(NC(=O)Nc4ccccc4)cc3)cc2[nH]1`, “inactive”; for `CNC(=O)c1cncc(C=Cc2ccccc2Cl)c1`, “inactive”.
For the compound `O=C1NC(=O)C(c2cccc(Cl)c2)=C1Nc1ccc(O)c(Cl)c1`, the compound was called inactive.
Take `COc1ccc(-c2ccncc2)cc1C(N)=O`: the result was inactive.
The same measure, in the same setting: next, `CC1=C(C(=O)Nc2ccc3n[nH]c(C)c3c2)C(c2ccc(C(F)(F)F)cc2)CC(=O)N1` (stereo not drawn): “inactive”.
Still for that read-out and setting: next, `CN1CCN(C(=O)c2ccc(NC(=O)Nc3ccc(N(C)c4ccnc(Nc5ccc(CS(C)(=O)=O)cc5)n4)cc3)cc2)CC1`: “inactive”.
For `COc1cc(Nc2ncc3c(C)nc(-c4cccc(Oc5ccccc5)c4)n3n2)cc(OC)c1OC`, the result was inactive.
In the case of `CNC(=O)c1cncc(C=Cc2c(C)cccc2C)c1`, the compound was called inactive.
Consider `Fc1ccc(-c2cc(-c3cn[nH]c3-c3ccccn3)ccn2)cc1`, for which the call was inactive.
Take `CCOc1nccc2c1nc(-c1nonc1N)n2CC`: the result was inactive.
Regarding `Fc1ccc(-c2ncn(C3CCNCC3)c2-c2ccnc(Oc3ccc(Oc4ccccc4)cc3)n2)cc1`, the result was inactive.
Take `COc1cc2ncn(-c3cc(OCc4ccccc4C(F)(F)F)c(C(C)=O)s3)c2cc1OC`: the compound was classed as inactive.
Regarding `O=S1CCN(Cc2ccc(-c3ccc4ncnc(Nc5ccc(OCc6ccccc6)c(F)c5)c4c3)o2)CC1`, the result was inactive.
With `CC1=C(C(=O)Nc2ccc3[nH]ncc3c2)C(c2ccc(Cl)c(Cl)c2)CC(=O)N1` (stereo not drawn), the compound was classed as inactive.
Take `COc1cc2ncn(-c3cc(OCc4ccccc4C(F)(F)F)c(C(=O)N(C)C)s3)c2cc1OC`: the result was inactive.
Consider `COc1ccc2cc(-c3c(-c4ccncc4)nc(-c4ccc(S(C)(=O)=O)cc4C)n3C)ccc2c1`, for which the result was inactive.
Regarding `Nc1nc(-c2ccccn2)c(-c2ccc3ncccc3n2)s1`, the result was inactive.
The same measure, in the same setting: for `COc1ccc(-c2coc3ncnc(N)c23)cc1` the value was “inactive”; for `CN(C)CCCn1c(-c2nonc2N)nc2cnccc21`, “inactive”; for `CS(=O)(=O)Nc1ccc(N=Cc2c(O)[nH]c3ccccc23)cc1`, “inactive”.
`COC(=O)Nc1nc2ccc(Oc3ccc(NC(=O)Nc4cccc(Br)c4)cc3)cc2[nH]1`: the outcome was inactive.
Take `O=C1NC(=O)C(c2ccccc2Cl)=C1Nc1cccc(O)c1`: the compound was called inactive.
The same measure, in the same setting: next, `Fc1ccc(-c2ncn(C3CCNCC3)c2-c2ccnc(Oc3ccc(F)c(F)c3)n2)cc1`: “inactive”; `COC(=O)Nc1nc2ccc(S(=O)(=O)c3ccc(NC(=O)Nc4cc(C(F)(F)F)ccc4F)cc3)cc2[nH]1`: “inactive”; `O=C1NC(=O)C(c2cccc(Cl)c2)=C1Nc1ccc(Cl)c(C(=O)O)c1`: “inactive”.
On to `O=S1CCN(Cc2ccc(-c3ccc4ncnc(Nc5ccc(OCc6ccccc6)c(Cl)c5)c4c3)o2)CC1`, for which the result was inactive.
